The results in this text go back to PubChem BioAssay (NCI).

Each structure is given as a SMILES string. Compounds without any hit were thinned out: in the full panel of roughly 83,000, 20% have a hit.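 Compound tested at a single concentration for 48 hours in 96-well plates; a percent growth value below 10 was scored as active.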 A number with no mark means an inactive call. Activity calls are given as the source filed them.

Among the test systems are T-47D breast; BT-549 breast; MDA-MB-435 melanoma; SW-620 colon; MCF7 breast; HCT-116 colon; HCC-2998 colon; KM12 colon.
Experiment in all cases: NCI-60 one-dose screen, 48 h (100 = growth as untreated, 0 = no growth, -100 = all killed)
What all share (conditions): 10 µM unless noted

Regarding `Fc1ccc(/C=N/n2c(-c3cc(Cl)cc(Cl)c3Cl)nn(CNc3ccc(Cl)nn3)c2=S)cc1`, the growth is 86% in the test on T-47D breast; 114% with BT-549 breast; 97.9% with MDA-MB-435 melanoma; 112% in the test on SW-620 colon; 98.9% with MCF7 breast; 78.1% in the test on HCT-116 colon. Besides, the figures for the growth in the test with HCC-2998 colon and with KM12 colon were 107% and 97.3%, respectively.
Take `Cc1c(C(C)(C)C)cc(C(C)(C)C)c2c1CN(C)CO2`: the growth was 104% in the test on T-47D breast; 110% in the test on BT-549 breast; 113% in the test with MDA-MB-435 melanoma; 117% in the test on SW-620 colon; 99.8% with MCF7 breast; 104% in the test on HCT-116 colon. Further, the growth in the test on HCC-2998 colon is 101%; in the test with KM12 colon it was 113%.
With `Clc1ccc2c(NCCNc3nc(Cl)nc4ccccc34)ccnc2c1`, the growth was -63.6% (active) in the test on T-47D breast; -65.6% (active) in the test on BT-549 breast; -89.4% (active) with MDA-MB-435 melanoma; -77.1% (active) with SW-620 colon; -63.8% (active) in the test with MCF7 breast; -96.7% (active) in the test with HCT-116 colon. The growth in the test with HCC-2998 colon was -64.1% (active); in the test on KM12 colon, -76.5% (active).
`COC(=O)/C=C/C(=O)c1cc(C)cc(C)c1O`: the growth with T-47D breast is 100%; in the test with BT-549 breast, 103%; in the test on MDA-MB-435 melanoma, 103%; in the test with SW-620 colon, 110%; in the test on MCF7 breast, 95.5%; in the test on HCT-116 colon it was 106%. Also, the growth in the test with HCC-2998 colon is 96.7%; in the test with KM12 colon, 99.1%.
With `CC[C@H]1[C@@H]2C=C[C@@H]3[C@H]4C/C=C\C(=O)NCCC[C@@H]5NC(=O)/C(=C(O)/C=C/[C@@H]4C[C@@H]3[C@H]2C[C@H]1C)C5=O`, the growth in the test with T-47D breast is 33.7%; in the test on BT-549 breast, -49.2% (active); in the test with MDA-MB-435 melanoma, -81% (active); in the test on SW-620 colon, 69.2%; with MCF7 breast, 41.3%; with HCT-116 colon, -11.8% (active). Moreover, the growth in the test on HCC-2998 colon was 52.8%; in the test on KM12 colon, 63.8%.
For the compound `COc1cc(/C=C2/Oc3cc4occc4c(OC)c3C2=O)ccc1OCC(=O)Nc1ccncc1`, the growth in the test with T-47D breast is 108%; in the test with BT-549 breast, 93.9%; with MDA-MB-435 melanoma, 112%; with SW-620 colon it was 103%; in the test on MCF7 breast it was 94.3%; in the test with HCT-116 colon, 95.3%. Moreover, the growth with HCC-2998 colon is 110%; in the test on KM12 colon, 97.1%.
For the compound `COc1cc2nc(C(=O)N3CCCCC3)cc(Nc3ccccc3)c2cc1OC`, the growth in the test with T-47D breast was 91.2%; with BT-549 breast it was 102%; in the test on MDA-MB-435 melanoma, 104%; in the test with SW-620 colon, 107%; in the test on MCF7 breast, 96.5%; with HCT-116 colon, 99.9%. The growth in the test with HCC-2998 colon is 105%; in the test on KM12 colon, 99.3%.
`CCOC(=O)c1noc2c1CCc1cn(Cc3cc(OC)cc(OC)c3)cc1-2`: the growth with T-47D breast is 94.7%; in the test on BT-549 breast, 91.5%; in the test on MDA-MB-435 melanoma, 103%; in the test on SW-620 colon it was 103%; in the test on MCF7 breast, 94.9%; in the test with HCT-116 colon, 92.3%. Moreover, the figures for the growth with HCC-2998 colon and in the test on KM12 colon were 88.9% and 100%, respectively.
Turning to `C/C(=N/NC(=O)Cn1c2ccccc2c2ccncc21)c1cccs1`, the growth with T-47D breast was 96.4%; with BT-549 breast it was 104%; in the test on MDA-MB-435 melanoma it was 110%; in the test with SW-620 colon, 103%; in the test on MCF7 breast, 102%; in the test with HCT-116 colon, 100%. The growth was 96.9% in the test with HCC-2998 colon and 101% in the test with KM12 colon.
On to `CC1=C[S+](c2ccccc2)c2cccc3cc4ccccc4c1c23` (stereo not drawn), for which the growth is -51.9% (active) in the test on T-47D breast; -10.9% (active) in the test with BT-549 breast; 0.153% (active) in the test on MDA-MB-435 melanoma; -13.4% (active) in the test with SW-620 colon; -49.9% (active) in the test with MCF7 breast; -87.6% (active) in the test on HCT-116 colon. The results for the growth in the test on HCC-2998 colon and in the test on KM12 colon were -89.4% (active) and -88% (active), respectively.
With `CCCC(=O)Oc1ccc(/C(=C(\C)c2ccc(Cl)cc2)c2ccc(OCCN(CC)CC)cc2)cc1`, the growth in the test on T-47D breast is -33.1% (active); in the test on BT-549 breast, 22.7%; in the test with MDA-MB-435 melanoma it was -85.9% (active); in the test on SW-620 colon, -80.2% (active); in the test with MCF7 breast, -78.4% (active); with HCT-116 colon it was -86.7% (active). Moreover, the growth was -65.4% (active) with HCC-2998 colon and -44.4% (active) with KM12 colon.
Turning to `NC(N)=N/N=C/c1ccc([N+](=O)[O-])cc1`, the growth in the test with T-47D breast is 98.7%; in the test on BT-549 breast, 85.5%; with MDA-MB-435 melanoma it was 112%; with SW-620 colon, 94.1%; in the test on MCF7 breast, 93.1%; with HCT-116 colon, 90.6%. Moreover, the results for the growth with HCC-2998 colon and in the test on KM12 colon were 99.9% and 103%, respectively.
`CCCCOc1c(N)cccc1C(=O)OCCN(CC)CC`: the growth in the test with T-47D breast was 93.3%; with BT-549 breast, 93.6%; with MDA-MB-435 melanoma it was 111%; in the test with SW-620 colon it was 102%; in the test with MCF7 breast, 103%; with HCT-116 colon, 79.2%. In addition, the growth in the test on HCC-2998 colon was 90.2%; in the test with KM12 colon, 102%.
For the compound `O=C1CCC(=O)N1C1CCCCC1`, the growth is 85.8% with T-47D breast; 102% in the test with BT-549 breast; 99.5% with MDA-MB-435 melanoma; 105% in the test with SW-620 colon; 96.2% in the test on MCF7 breast; 99% in the test on HCT-116 colon. Also, the growth was 103% with HCC-2998 colon and 101% with KM12 colon.
Regarding `c1cncc(-c2nc3ccccc3[nH]2)c1`, the growth with T-47D breast is 103%; with BT-549 breast, 100%; with MDA-MB-435 melanoma it was 121%; in the test on SW-620 colon it was 85.1%; in the test with MCF7 breast, 85.1%; with HCT-116 colon, 93.8%. Further, the growth was 92.2% in the test with HCC-2998 colon and 97.5% in the test with KM12 colon.
Consider `Nc1nccc(=S)[nH]1`, for which the growth with T-47D breast is 99.6%; with BT-549 breast, 114%; in the test with MDA-MB-435 melanoma, 110%; in the test on SW-620 colon, 103%; with MCF7 breast, 93.4%; in the test on HCT-116 colon, 109%. In addition, the growth is 114% in the test on HCC-2998 colon and 106% with KM12 colon.
